Pf Dd2 growth: qHTS Primary assay for Inhibitors of Plasmodium falciparum Dd2 growth in vitro; P. falciparum Dd2 growth, SYBR Green, 72 h; Potency, µM (series often up to 28.9 µM), inactives show top-dose activity, negative = inhibition, hits mostly inhibitors; 120,000 compounds, 4.3% hits; active = well fitted inhibition curve with a large enough effect;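 note: plate controls were DMSO vehicle for no effect and reference drug for full effect; nearly all actives have a fitted effect of over 65% in size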
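Infected erythrocytes (Dd2, 0.3% parasitemia, 2.5% hematocrit final) are added to compound in RPMI-1640/Albumax II medium, grown 72 h at 37C in low oxygen, then lysed with saponin/Triton-X containing SYBR Green and read by fluorescence.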
An asterisk follows results filed as active; i = inactive; [ ] = another dose, or the depositor's remark. The entries come from a sample that favours hits as a whole. Potency is the fitted concentration of half-maximal effect.

SMILES | Pf Dd2 growth
Cc1noc(-c2cn(C3CCN(C(=O)c4ccc(F)cc4)C3)nn2)n1 (stereo not drawn) | i
O=C([C@H]1CNC[C@H](C(=O)N2CCN(c3ccncc3)CC2)C1)N1CCCC1 | 23%
O=C(O)c1ccc(CN2CC[C@@H](c3ccc4ccccc4c3)[C@H](O)C2)cc1 | -25%
CNC(=O)[C@@H]1CN(S(=O)(=O)c2cc(F)ccc2F)C[C@H]1COC | 9%
CCOC(=O)C1(Cc2cccc(C(F)(F)F)c2)CCN(Cc2ccc(COC)o2)CC1 | 8.9µM*
CCc1ncn2ccn(Cc3ccccc3F)c(=O)c12 | i
CC(C)C(=O)N1CCCCCCNC(=O)[C@@H]2C[C@@H](C(=O)N3CCN(c4ccccn4)CC3)C[C@@H]21 | -21%
O=C(C1CC(=O)N(C2CCCC2)C1)N1CCN(c2ccc(Cl)cn2)CC1 (stereo not drawn) | 12%
CCc1ccc2nc(N3CCN(C(=O)c4ccco4)CC3)sc2c1 | i
Cc1noc([C@@H]2CN(C(=O)Cn3c(=O)oc4ccccc43)C[C@H]2C(N)=O)n1 | -2%
Cc1cn2nnc(C(=O)NC3CCN(Cc4ccccc4)CC3)c2c(=O)[nH]1 | 26%
Cc1ccc(-c2cc3c(=O)n(CCNC(=O)c4cccc(Cl)c4)ccn3n2)cc1C | -3%
CCCCNC(=O)c1nnn2c1COC(c1ccc(C)cc1)C2 (stereo not drawn) | i
Cn1ccc2c(C(=O)NCc3cccnc3)nc(-c3cccc4cc[nH]c34)cc21 | -7%[44.1 µM]
O=C(NC1CCCC1)c1ccc2c(=O)n(Cc3ccccc3)c(SCc3ccc([N+](=O)[O-])cc3)nc2c1 | 3.2µM*
CCc1ccc(NC(=O)NCCc2noc(C)n2)cc1 | 6%
O=C(CC1CCCCC1)N1CCC(Cc2nc(-c3ccc(F)cc3)no2)CC1 | i
Nc1cncc(-c2nccc(N3CCC(O)CC3)n2)c1 | -11%
COc1ccc(CC2CCOC3(CCNCC3)C2)cc1 (stereo not drawn) | i
Cc1ncc2n1C(=O)N(C1CCN(Cc3cccnc3)CC1)C2 | 13%[44.1 µM]
Fc1cccc(-c2cc(-c3cn[nH]c3)c3cncn3c2)c1 | -2%[44.1 µM]
Cc1ccc(Cn2c(SCc3ccc(C(=O)N4CCCCCC4)cc3)nc3ccncc32)cc1 | 11µM*
CN(C)[C@@H]1CN(C(=O)c2cc(F)cc(F)c2)C[C@H]1CO | 11%
COc1ccc(CN2CC[C@H](c3nc4ccc(C)cc4[nH]3)C2)cc1 | i
Cc1ccc(CNC(=O)C2CCc3nc(N4CCN(C(=O)C(C)C)CC4)sc3C2)o1 (stereo not drawn) | 7.9µM*
SMILES | Pf Dd2 growth
Cc1ccc(-c2cc(C(=O)NCCN3CCN(C)CC3)n(C)c2)cc1 | -15%
O=C(O)CCCNC(=O)Cn1nc2c(cc1=O)CCCC2 | -22%
Oc1ccccc1CN1C[C@H](O)C[C@H]1c1nc(-c2ccncc2)no1 | -8%[44.1 µM]
CCOC(=O)c1ccc(NC(=O)CN2C(=O)NC3(CCS(=O)(=O)CC3)C2=O)cc1 | i
COC(=O)c1c(NC(=O)/C=C/c2ccc(OC)cc2)sc2c1CCC2 | 1%
Cn1ncc(N2CCC(CNC(=O)CCN3CCCC3=O)C2)cc1=O (stereo not drawn) | -5%
OC1(c2csc(CN3CCc4ccccc4C3)n2)CCN(C2CCC2)CC1 | 10µM*
Cc1ccccc1S(=O)(=O)N1CCC(c2noc(-c3ccccn3)n2)C1 (stereo not drawn) | i[5.79 µM]
CC[C@@]1(C(=O)O)C[C@H](C(=O)NCCOC)[C@H](c2ccc(OC)cc2)N1C | -1%
COc1cccc(NC(=O)c2cccc3c(=O)c4c([nH]c23)CCCC4)c1 | 0.89µM*
c1cncc(-c2ccnc(NCCCN3CCCc4ccccc43)n2)c1 | 11µM*
CCCCCC(=O)Nc1nc2c(s1)C[C@@H]1[C@](C)(CO)[C@H](O)CC[C@@]1(C)[C@@H]2CC(=O)NC1CCCC1 | 11µM*
N#C/C(=C/c1cn(Cc2ccc(F)cc2)c2ccccc12)C(=O)Nc1cccc(Cl)c1 | 10µM*
O=C(O)c1ccc2nc(-c3cc4cccc(O)c4oc3=O)[nH]c2c1 | -12%
COc1ccc(CNc2nc3c(S(=O)(=O)c4ccccc4)nnn3c3ccc(Cl)cc23)cc1 | -11%
Cn1nc2n(c1=O)CCN(C(=O)CCCc1nc3ccccc3s1)CC2 | -17%
O=C([C@@H]1C[C@H](F)CN1C(=O)c1ccc(C(F)(F)F)cc1)N1CCCCC1 | i
O=C(c1ccc(Cl)cc1)N1CC2(CCN(C3CCCCC3)C2)Cc2ccccc21 (stereo not drawn) | 10µM*
CS(=O)(=O)N1CCCN(Cc2ccc(C#N)cc2)CCNC(=O)CC1c1ccccc1 (stereo not drawn) | -18%
O=S(=O)(c1cccc(Cl)c1)n1c(/C=C/c2ccccc2Cl)nc2ccccc21 | i
Cn1nc(-c2ccccc2F)c2cc(C(=O)NCc3ccc(Cl)cc3)sc21 | i
CCOC(=O)C1(Cc2ccccc2F)CCCN(C(=O)c2ccc(-n3ccnc3)cc2)C1 (stereo not drawn) | i
COc1ccc(-c2cc(-c3ccccc3)nc(SCC(=O)Nc3ccccc3F)c2C#N)cc1 | 22%
O=C(NCc1cccnc1)[C@@H]1C[C@@H](c2ccc(F)cc2)N(CCOc2ccccc2)C1 | 8.9µM*
c1cc2nc(C3CCN(C4CCCCC4)C3)[nH]c2cn1 (stereo not drawn) | 31%[44.1 µM]
SMILES | Pf Dd2 growth
O=C(c1ccc2c(c1)OCO2)N1CCCC2(CC(c3ccccc3)=NO2)C1 (stereo not drawn) | 14%
CC(C)(C(=O)O)C1CCOCC1 | 39%
O=c1[nH]c2cccnc2n1C1CCCCC1 | i
CN1CC(=O)N(C2CCCNC2)Cc2c1ncnc2N1CCN(c2ncccn2)CC1 (stereo not drawn) | 6%
Cc1ccccc1C(=O)NC1CCN(c2cc(C(F)(F)F)ncn2)CC1 | -23%
Cc1sc2c(c1C)c(=O)n(CCc1ccccc1)c(=O)n2Cc1ccccc1Cl | 54%
Cn1nnnc1C1CCCN(C(=O)Cc2ccccc2)C1 (stereo not drawn) | -19%
COCCN(CCOC)CC[C@@H]1CC[C@H](O)[C@@H](C(=O)NC2CCCCC2)O1 | -12%[44.1 µM]
CCc1ccccc1NC(=O)Cn1c(C)cc2nc3n(c(=O)c21)CCCCC3 | -12%
CCCC(=O)N1Cc2ccccc2CC2(CCCN2CCC)C1 (stereo not drawn) | 8.9µM*
CCc1ccc(-n2c(N3CCN(c4ccc(F)cc4)CC3)nc3ccccc3c2=O)cc1 | 5.6µM*
O=C(NC1CCCCCCC1)C1CCCN(c2cnn(Cc3ccccc3)c(=O)c2)C1 (stereo not drawn) | -40%
O=C(COc1ccccc1)N1CC[C@H]2COC(=O)N2c2cc(F)ccc2C1 | -4%[44.1 µM]
O=C(CCn1cnnn1)N1CCCC(CCc2cccc(C(F)(F)F)c2)C1 (stereo not drawn) | -16%
CN(C(=O)c1cc2ccccc2s1)C1CCCN(C2Cc3ccccc3C2)C1 (stereo not drawn) | i
Cc1ccccc1-c1nc2cc(NC(=O)Cc3ccc(Cl)cc3)ccc2o1 | 3%
COc1cccc(CNC(=O)c2c[nH]c3ncccc23)c1 | -10%[44.1 µM]

Screens from PubChem BioAssay.
